From PubChem
PostGolgi yeast: growth inhibition of a yeast mutant, post-Golgi transport screen | post-Golgi transport phenotypic cell assay | inhibition, % at 10 µM | hit rate 0.9% among 98,000 | AID 739;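 also: yeast cells grown in 1536-well plates; yeast grown about 18 h at 30C before absorbance read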
CYP2C19 activ: cytochrome P450 2C19 (human) activation | recombinant CYP2C19, luciferin-H EGE luminescence; stronger effect = higher value; 0 = fully inhibited enzyme, 1 = untreated enzyme | P33261 | 96,000 tested, under 10 active | activation factor at 5 µM;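 active = activation factor of at least 2 at 5 µM in the primary screen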;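 also: 0 = wells with 2.5 mM tranylcypromine and 1 = vehicle-only wells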
Target sequence (P33261 whole entry, looked up): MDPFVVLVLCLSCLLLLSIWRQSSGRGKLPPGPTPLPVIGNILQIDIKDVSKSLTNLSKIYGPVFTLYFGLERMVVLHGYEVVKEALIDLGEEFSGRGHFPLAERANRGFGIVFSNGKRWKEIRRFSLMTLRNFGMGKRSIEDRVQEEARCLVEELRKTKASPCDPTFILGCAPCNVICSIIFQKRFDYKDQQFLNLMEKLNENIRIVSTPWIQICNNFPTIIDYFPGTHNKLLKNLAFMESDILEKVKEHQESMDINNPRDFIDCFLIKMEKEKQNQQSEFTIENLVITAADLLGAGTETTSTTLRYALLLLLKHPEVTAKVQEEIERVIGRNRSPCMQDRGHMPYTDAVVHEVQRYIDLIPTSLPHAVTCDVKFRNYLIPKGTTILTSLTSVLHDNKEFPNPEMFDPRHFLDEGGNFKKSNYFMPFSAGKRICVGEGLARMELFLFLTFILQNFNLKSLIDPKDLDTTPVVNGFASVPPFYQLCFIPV
CYP2C9 act: CYP2C9 (human) activation. P11712. hit rate 1.4% among 96,000. recombinant CYP2C9, luciferin-H conversion, luminescence; stronger effect = higher value; factor 1 = untreated enzyme, 0 = blocked. AID 1024. activation factor at 5 µM;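 active = activation factor of 2 or more for CYP2C9 at a 5 µM dose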;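 also: 0 = sulfaphenazole-blocked wells and 1 = vehicle-only wells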
CYP2C9 inh: blocks human cytochrome P450 2C9 | CYP2C9 Supersomes, luciferin-H conversion, luminescence | P11712 | hit rate 20% among 96,000 | inhibition, % at 5 µM;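 active = blocking of liver enzyme CYP2C9 beyond about 50% at 5 µM, limit read from the data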
CYP2C19 inhib: blocks human cytochrome P450 2C19. P33261. CYP2C19 Supersomes, luciferin-H EGE luminescence, 30 min. inhibition, % at 5 µM. hit rate 21% among 96,000. AID 778;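 active = CYP2C19 inhibition above a set limit at 5 µM in the primary screen, cut at about 50% in these data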;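 also: plate controls were negative control wells for no effect and 2.5 mM tranylcypromine positive control for full effect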
PostGolgi ctrl: inhibits growth of the yeast control strain; efflux-deficient yeast background strain, growth absorbance A615, 16 h; inhibition, % at 10 µM; hit rate 5% among 98,000; AID 738
Active calls of the source: *. Shown are actives, neighbours in structure and some others; about 32% of the full set was active somewhere. Rule as the data show it, unless noted: active = inhibition above about 30%; inactive = the rest.

`O=C(CSc1nnnn1C1CCCCC1)N1CCCC1` gave PostGolgi yeast 0, CYP2C19 activ 1, CYP2C9 act 1.1, CYP2C9 inh -8, CYP2C19 inhib -1 and PostGolgi ctrl 4.
`Cc1cc(C)n(-c2nc(C)nc3sc4c(c23)CCC(C)C4)n1` (stereo not given) gave PostGolgi yeast 3, CYP2C19 activ 0.8, CYP2C9 act 1, CYP2C9 inh 0, CYP2C19 inhib 18 and PostGolgi ctrl 20.
`O=C(Nc1ccccc1C(=O)NCc1ccccc1)c1ccco1` gave PostGolgi yeast -4, CYP2C19 activ 0.5, CYP2C9 act 0.3, CYP2C9 inh 74*, CYP2C19 inhib 54* and PostGolgi ctrl 3.
`CCC(C)Sc1nc(O)c(Cc2ccccc2)c(=O)[nH]1` (stereo not given) gave PostGolgi yeast 5, CYP2C19 activ 0.9, CYP2C9 act 0.8, CYP2C9 inh 23, CYP2C19 inhib 8 and PostGolgi ctrl 4.
For O=C(CCSc1nnc(-c2ccncc2)o1)Nc1ccc(F)cc1 the results were PostGolgi yeast 93*, CYP2C19 activ 0.1, CYP2C9 act 0.4, CYP2C9 inh 57*, CYP2C19 inhib 85* and PostGolgi ctrl 89*.
Screening Cc1ccc(S(=O)(=O)C2(C(=O)N(C)C3CCCCC3)CC2)cc1 returned PostGolgi yeast -8, CYP2C19 activ 0.5, CYP2C9 act 0.9, CYP2C9 inh 8, CYP2C19 inhib 50* and PostGolgi ctrl 27.
COc1ccc(CN2C(=O)C(O)(CC(=O)c3ccc4c(c3)OCO4)c3ccccc32)cc1OC (stereo not given) was read as PostGolgi yeast -5, CYP2C19 activ 0.8, CYP2C9 act 0.9, CYP2C9 inh 9, CYP2C19 inhib 19 and PostGolgi ctrl 11.
`Cc1cc(CSc2ccccc2)ccc1NC(=O)c1cccc([N+](=O)[O-])c1` gave PostGolgi yeast -1 and PostGolgi ctrl 13.
For COc1ccc(C(=O)NC2CC3CCCC(C2)N3CC(C)C)cc1OC (stereo not given) the results were PostGolgi yeast 1, CYP2C19 activ 1.1, CYP2C9 act 1.1, CYP2C9 inh -6, CYP2C19 inhib -14 and PostGolgi ctrl 0.
`COCCCNC(=O)c1c(NC(=O)C2COc3ccccc3O2)sc2c1CCCC2` (stereo not given) gave PostGolgi yeast 18, CYP2C19 activ 0.2, CYP2C9 act 0.1, CYP2C9 inh 92*, CYP2C19 inhib 82* and PostGolgi ctrl 3.
For Cc1cc(C(=O)COC(=O)C2=NNC(=O)CC2)c(C)n1-c1cccc(C(F)(F)F)c1 the results were PostGolgi yeast 5, CYP2C19 activ 0.2, CYP2C9 act 0.2, CYP2C9 inh 81*, CYP2C19 inhib 78* and PostGolgi ctrl 17.
`CN(CCO)c1nc(N)c2c(N)nc3c(c2c1C#N)CC(=O)N3C1CCCC1` gave PostGolgi yeast 1, CYP2C19 activ 0.6, CYP2C9 act 0.3, CYP2C9 inh 75*, CYP2C19 inhib 44 and PostGolgi ctrl 6.
Screening N#CCSc1nnc(-c2cccnc2)n1-c1ccccc1 returned PostGolgi yeast -4, CYP2C19 activ 1.1, CYP2C9 act 1, CYP2C9 inh -5, CYP2C19 inhib -8 and PostGolgi ctrl -1.
`CCOC(=O)C(NC(=O)c1ccc(Cl)cc1Cl)(Nc1ccc(C)cc1)C(F)(F)F` (stereo not given) gave PostGolgi yeast 3, CYP2C19 activ 0.1, CYP2C9 act 0.9, CYP2C9 inh 15, CYP2C19 inhib 91* and PostGolgi ctrl 6.
`CC(C)(C)C(=O)NCCn1ccc2ccccc21` gave PostGolgi yeast -10, CYP2C19 activ 0, CYP2C9 act 0.6, CYP2C9 inh 42, CYP2C19 inhib 97* and PostGolgi ctrl 6.
`Cc1ccc2cc(CN(Cc3ccccc3)Cc3nnnn3C3CCCC3)c(=O)[nH]c2c1` gave PostGolgi yeast -11, CYP2C19 activ 0.1, CYP2C9 act 0.2, CYP2C9 inh 82*, CYP2C19 inhib 87* and PostGolgi ctrl 39*.
`COc1ccc(/C(O)=C2/C(=O)C(=O)N(CCN(C)C)C2c2ccc(OC)c(OC)c2)c(C)c1` (stereo not given) gave PostGolgi yeast -1 and PostGolgi ctrl 5.
Screening CCCN(CCC)S(=O)(=O)c1ccc(C(=O)Nc2nnc(CSC)o2)cc1 returned PostGolgi yeast 12, CYP2C19 activ 1, CYP2C9 act 0.8, CYP2C9 inh 18, CYP2C19 inhib 1 and PostGolgi ctrl 12.
For CCCCNC(=O)Oc1cccc(N2CCCC2=O)c1 the results were PostGolgi yeast -2, CYP2C19 activ 1, CYP2C9 act 1.2, CYP2C9 inh -15, CYP2C19 inhib 2 and PostGolgi ctrl 5.
`CCOC(=O)C1CCCN(CCC(C)c2ccccc2)C1` (stereo not given) gave PostGolgi yeast 3, CYP2C19 activ 0.4, CYP2C9 act 0.9, CYP2C9 inh 10, CYP2C19 inhib 58* and PostGolgi ctrl 6.
`COc1ccccc1CCNC(=O)CSc1nc(-c2ccco2)cc(C(F)(F)F)n1` gave PostGolgi yeast -4, CYP2C19 activ 1, CYP2C9 act 0.9, CYP2C9 inh 5, CYP2C19 inhib 3 and PostGolgi ctrl 1.
Screening CCOc1ccc(-c2cc(N)n(S(=O)(=O)c3ccc(OC)cc3)n2)cc1 returned PostGolgi yeast 3, CYP2C19 activ 1.1, CYP2C9 act 0.6, CYP2C9 inh 44, CYP2C19 inhib -6 and PostGolgi ctrl -8.
For Cc1cc(C(F)(F)F)n(-c2nc(C(=O)N/N=C/c3ccc(F)cc3)cs2)n1 the results were PostGolgi yeast 1, CYP2C19 activ 0.8, CYP2C9 act 0.4, CYP2C9 inh 55*, CYP2C19 inhib 19 and PostGolgi ctrl 18.
Screening O=C1c2cccc3cccc(c23)C(=O)N1c1nncs1 returned PostGolgi yeast 0, CYP2C19 activ 1, CYP2C9 act 1.1, CYP2C9 inh -14, CYP2C19 inhib 4 and PostGolgi ctrl 3.
For Cc1ccc(S(=O)(=O)/N=C2/NC(=O)/C(=C/c3cccnc3)S2)cc1 the results were PostGolgi yeast 17, CYP2C19 activ 0.3, CYP2C9 act 0, CYP2C9 inh 98*, CYP2C19 inhib 68* and PostGolgi ctrl 4.
Screening Cc1ccccc1NS(=O)(=O)c1cc(C(=O)Nc2cccc(N(C)S(C)(=O)=O)c2)ccc1C returned PostGolgi yeast -3, CYP2C19 activ 0.6, CYP2C9 act 0.2, CYP2C9 inh 78*, CYP2C19 inhib 38 and PostGolgi ctrl 7.
For C/C(=C1/SC(N2CCOCC2)=NC1=O)c1ccc(Br)cc1 the results were PostGolgi yeast -6, CYP2C19 activ 1, CYP2C9 act 0.8, CYP2C9 inh 20, CYP2C19 inhib 4 and PostGolgi ctrl 10.
For O=S(=O)(NCCSc1nnnn1-c1ccccc1)c1cccs1 the results were PostGolgi yeast -5, CYP2C19 activ 0, CYP2C9 act 0.9, CYP2C9 inh 6, CYP2C19 inhib 99* and PostGolgi ctrl 7.
